In PubChem BioAssay AID1578 (Sanford-Burnham Center for Chemical Genomics, 2009):
Out of some 290,000 compounds screened, about 3,000 (1%) were called active. Shown is part of a subset that was picked to be rich in actives. A number with no mark means an inactive call. No stated cut-off is given here; in the data, active means inhibition mostly above about 36% (no sharp cut-off); inactive means mostly below about 34%.

assay: inhibition of NOD1-driven NF-kB reporter – cell-based, luminescence, uHTS, primary screen (AID 1578); details: NOD1-driven NF-kB luciferase reporter cells, at 4 µM, stronger effect = higher value;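 further: HEK-293T reporter cells stimulated with the NOD1 agonist gamma-tri-DAP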

| Structure (SMILES) | inhibition |
| --- | --- |
| CCCC(=O)NC(C)c1nc2ccccc2n1CC (stereo not given) | -18.7% |
| O=C(Cc1ccccc1)NNC(=O)Nc1ccccc1 | -23.5% |
| O=C(CN1CCOCC1)OCCCc1ccccc1 | -23.1% |
| Cc1ccc(CNC(=O)Cc2ccc(-n3cccc3)cc2)cc1 | -32.1% |
| Cn1c(SCC(=O)NCCc2ccccc2)nnc1-c1ccncc1 | -5.8% |
| CC(=O)N1[C@H](Cc2ccccc2)C=C[C@]1(C)C(=O)NCCN1CCOCC1 | 22.4% |
| O=C(CSc1nnc(NC2CCCCC2)s1)Nc1ccc2c(c1)C(=O)c1ccccc1C2=O | -43.3% |
| CCCNc1cc(=S)nc(N)[nH]1 | 5% |
| O=C(NNS(=O)(=O)c1ccccc1)C1CC(c2cccnc2)=NO1 (stereo not given) | -32.5% |
| COc1ccc(CNC(=O)c2ccc(C(C)(C)C)cc2)cc1 | -24.6% |
| O=C1CCCCC(=O)N(c2ccccc2)c2ccccc21 | 7.2% |
| CCNC(=S)N/N=C(\C)c1ccc2ccccc2c1OC(F)F | -20.3% |
| O=C(NCC1CCCO1)c1ccc(/C=N/O)nc1 (stereo not given) | -26.9% |
| COc1ccc(C(=O)C/C(=C\C(=O)c2ccc(C)cc2)c2ccccc2)cc1 | 71.2% (active) |
| C#CCNC(=O)C1=C[C@H](c2cn(C(C)=O)c3ccccc23)C[C@H](OCc2ccc(CO)cc2)O1 | 46.1% (active) |
| O=C(Nc1ccc(S(=O)(=O)N2CCCCC2)cc1)c1ccncc1 | 9.7% |
| O=[N+]([O-])c1cccc(-c2nc3ccccc3s/c2=N/O)c1 | 2.3% |
| C/C(CCc1ccc2c(c1)OCO2)=N\N=C1\NC(=O)CC(C(=O)Nc2ccc(Cl)cc2)S1 (stereo not given) | 3.3% |
| CCc1cc(-c2[nH]ncc2-c2ccc(OC)cc2)c(O)cc1O | 12.6% |
| CCC(CC)c1nnc(NC(=O)c2cccc(S(=O)(=O)N3CCc4ccccc43)c2)s1 | 56.8% |

| Structure (SMILES) | inhibition |
| --- | --- |
| COc1ccc(N2CCN(Cc3cc4c(cc3Br)OCCO4)CC2)cc1 | -11.3% |
| C=CCOc1c(CNc2ccc(C(=O)O)cc2)cccc1OC | -2.4% |
| CC(c1ccon1)N(C)Cc1c(C(=O)N(C)Cc2ccccc2)nc2ccccn12 (stereo not given) | -38.7% |
| CCCCCCCCNc1ncnc2ccccc12 | 54.9% |
| COc1cc(NC(=O)CC(C)n2ccnc2)cc(OC)c1 (stereo not given) | -0.2% |
| CCC1CCCCN1S(=O)(=O)c1ccc(NC(=O)c2cccnc2)cc1 (stereo not given) | 30.5% |
| Cc1cc(C)[n+](-c2ccc(C(C)C)cc2)c2[nH]c(=O)[nH]c(=O)c12 | -20.8% |
| CN(Cc1cccs1)c1nc(-c2cccnc2)nc2ccccc12 | -37.4% |
| CCC(C)[C@H](NC(=O)N1CCn2c1nc1ccccc12)C(=O)NCc1ccccc1 (stereo not given in full) | -0.4% |
| COc1cccc(Nc2c(Nc3cccc(OC)c3)c(=O)c2=O)c1 | -10.3% |
| Cc1ccc(N/N=C2\CS(=O)(=O)N(C)c3ccsc32)cc1 | 58.9% (active) |
| Cc1ccc(CNC(=O)C2CCN(c3nn4c(=O)cc(C)nc4s3)CC2)cc1 | -23.9% |
| O=C(CCN1C(=O)/C(=C/c2ccc(F)cc2)SC1=S)Nc1cc([N+](=O)[O-])ccc1O | -1.3% |
| CCCC(=O)NC(=S)Nc1cccc(Cl)c1N1CCCC1 | -26.8% |
| C=CCc1c(OC(C)=O)c2ccccc2n(C)c1=O | -38% |
| CC1CCCC(C)N1C(=O)CSc1nc2c(c(=O)n(C)c(=O)n2C)n1C (stereo not given) | -1% |
| COc1ccc(OCCn2c(NC(=O)c3ccco3)nc3ccccc32)cc1 | 9.1% |
| COCCCNC(=S)Nc1cc2oc3ccccc3c2cc1OC | 5.2% |
| COc1ccc(/C(O)=C2/C(=O)C(=O)N(c3ccccn3)C2c2ccc(C(C)C)cc2)cc1 (stereo not given) | -7.2% |
| CN(C)CCNC(=O)/C(=C/c1ccc(-c2cccc(Cl)c2)o1)NC(=O)c1ccccc1 | 112% (active) |

| Structure (SMILES) | inhibition |
| --- | --- |
| Nc1nc(-c2ccccc2)cc(N2CCCCC2)n1 | 6.2% |
| COc1cccc(/C=N/Nc2ncccc2[N+](=O)[O-])c1OC | 39.6% (active) |
| COc1ccc2c(c1OC)C(=O)N(c1cccc(C(F)(F)F)c1)C2 | -67.5% |
| CC(C)NC(=O)c1ccc2c(c1)N(CC(=O)N1CCCCC1)C(=O)C(C)(C)O2 | 1.4% |
| CC(=O)c1c(C)oc2c1C(=O)c1ccccc1C2=O | 79.5% (active) |
| CCn1c(SCC(=O)N/N=C/c2ccccc2OCC(=O)O)nnc1-c1ccc(C(C)(C)C)cc1 | 86.7% (active) |
| O=C1c2ccccc2-c2c1cccc2C(=O)N1CCCCCC1 | 0.4% |
| Cc1ccc(C)c(Sc2ccc(NC(=O)CCl)cc2)c1 | 19.3% |
| COc1cnn(-c2ccc(C)cc2)c(=O)c1Cl | -22.7% |
| COc1cc2cc(CN(Cc3cccnc3)C(=O)Nc3ccccc3F)c(=O)[nH]c2cc1OC | -29.7% |
| COc1ccc(C(=O)/C=C/c2ccccc2C(F)(F)F)cc1 | -21.4% |
| CC(NC(=O)CN1CCCC1)C12CC3CC(CC(C3)C1)C2 (stereo not given) | 1.9% |
| COC(=O)C1C(=O)c2c(C)noc2CC1(C)C (stereo not given) | 64.3% (active) |
| Cc1nc(N2CCN(c3ccccc3)CC2)[nH]c(=O)c1Cc1ccccc1 | 8.4% |
| Cc1ccc(Nc2nc(CSc3nnc(-c4cccnc4)n3-c3ccccc3C)cs2)cc1 | 87% (active) |
| Cc1ccc(/C=C2/SC(=S)N(CCC(=O)N3CCN(c4ccccc4)CC3)C2=O)cc1 | 5.7% |
| O=C1OCC/C1=C\c1ccc2c(c1)OCO2 | -0.1% |
| CCOC(=O)N1CCN(C(=O)C2CCC(=O)N2C(C)C)CC1 (stereo not given) | 3.6% |
| Cc1ccc(C)c(C(=O)N(C)CC(=O)Nc2ccccc2C(F)(F)F)c1 | 35.4% |
| S=C(NCc1ccccc1)Nc1cccc2cnccc12 | 41.4% |
